# According to PubChem BioAssay (NCATS):
# Results filed as inconclusive are left out. Values without a mark were called inactive. Calls of active or inactive are those of the source. The call rests on the fitted dose curve; in most records, active means well fitted curve in the direction sought with a large enough effect; inconclusive means small, poorly fitted or top-dose-only effect, or another doubt; inactive means no such curve, though single readings can be large; an effect the other way counts as inactive or inconclusive.
# Key:
# [1] = biological target: Cytochrome P450 2C9 (Homo sapiens) (UniProt P11712); assay: qHTS Assay for Inhibitors and Substrates of Cytochrome P450 2C9 (AID 883); details: recombinant CYP2C9, luciferin-H luminescence, 60 min; series mostly up to 57.1 µM; further: nearly all actives have a fitted effect of over 60% in size
# Procedure, shortened: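 Human CYP2C9 (10nM) with Luciferin-H at 100uM (its KM) in 25mM KPO4; compound preincubated 10 min at 37C, then NADPH regeneration for 60 min at 37C. Luciferin read by luminescence after detection reagent; normalized to 57uM sulphaphenazole as full inhibition.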
# [2] = biological target: Dual specificity protein kinase CLK4 (Homo sapiens) (UniProt Q9HAZ1); assay: qHTS Assay for Inhibitors of CDC-like Kinase 4 (ADP-Glo Assay) (AID 1771); details: recombinant CLK4, ADP-Glo luminescence; series mostly up to 80 µM; further: nearly all actives have a fitted effect of over 70% in size
# Procedure, shortened: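 25 nM Clk4 with 100 uM RS repeat peptide and 1 uM ATP (final) in buffer with 2 mM MgCl2, 0.5 mM EGTA, 2.5 mM DTT, 0.01% Triton X-100; 1 h at room temperature; ADP-Glo luminescence for ADP formed.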
# [3] = biological target: Cytochrome P450 2D6 (Homo sapiens) (UniProt P10635); assay: qHTS Assay for Inhibitors and Substrates of Cytochrome P450 2D6 (AID 891); details: recombinant CYP2D6, luciferin-ME EGE luminescence; series mostly up to 57.1 µM; further: nearly all actives have a fitted effect of over 60% in size;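 on activity change, negative = inhibition: luciferin methyl ether substrate demethylated by CYP2D6 with NADPH regeneration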
# Procedure, shortened: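 Human CYP2D6 (5 nM) with 30 uM Luciferin-ME EGE (at Km) in 100 mM KPO4, compound preincubated 10 min, then NADPH regeneration system for 60 min at room temperature. Luciferin read by luminescence; normalized to 1.43 uM quinidine.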
# On the % scale 0 is the no-effect control and ±100 the full control effect; potency means the concentration at half of the fitted maximal effect.
# Sequence of Cytochrome P450 2C9 (Homo sapiens) (P11712 whole entry, looked up): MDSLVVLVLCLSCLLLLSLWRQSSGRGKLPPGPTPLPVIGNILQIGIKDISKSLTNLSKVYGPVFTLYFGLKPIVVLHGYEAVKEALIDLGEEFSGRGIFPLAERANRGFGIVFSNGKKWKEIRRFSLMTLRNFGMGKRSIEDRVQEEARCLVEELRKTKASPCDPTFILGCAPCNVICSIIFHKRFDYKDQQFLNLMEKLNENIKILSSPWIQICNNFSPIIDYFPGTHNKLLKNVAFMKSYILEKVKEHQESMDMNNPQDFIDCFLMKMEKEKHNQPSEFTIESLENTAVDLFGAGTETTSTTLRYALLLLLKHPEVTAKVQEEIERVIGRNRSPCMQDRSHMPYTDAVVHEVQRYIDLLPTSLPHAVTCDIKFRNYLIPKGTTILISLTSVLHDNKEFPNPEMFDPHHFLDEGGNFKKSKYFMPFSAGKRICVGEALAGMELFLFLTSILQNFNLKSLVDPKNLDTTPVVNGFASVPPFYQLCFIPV
# Sequence of Dual specificity protein kinase CLK4 (Homo sapiens) (Q9HAZ1 whole entry, looked up): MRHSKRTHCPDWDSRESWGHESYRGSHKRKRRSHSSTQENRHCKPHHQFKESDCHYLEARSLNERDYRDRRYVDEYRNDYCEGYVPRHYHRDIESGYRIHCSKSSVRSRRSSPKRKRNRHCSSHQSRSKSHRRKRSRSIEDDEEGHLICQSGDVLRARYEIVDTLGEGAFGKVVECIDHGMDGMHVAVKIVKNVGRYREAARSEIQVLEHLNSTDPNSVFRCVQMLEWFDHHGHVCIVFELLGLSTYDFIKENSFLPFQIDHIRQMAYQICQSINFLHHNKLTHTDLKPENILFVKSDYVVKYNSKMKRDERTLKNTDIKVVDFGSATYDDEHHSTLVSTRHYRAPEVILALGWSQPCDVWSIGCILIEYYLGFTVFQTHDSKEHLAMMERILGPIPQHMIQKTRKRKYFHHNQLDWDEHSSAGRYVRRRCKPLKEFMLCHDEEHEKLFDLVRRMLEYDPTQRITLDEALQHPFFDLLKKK
# Sequence of Cytochrome P450 2D6 (Homo sapiens) (P10635 whole entry, looked up): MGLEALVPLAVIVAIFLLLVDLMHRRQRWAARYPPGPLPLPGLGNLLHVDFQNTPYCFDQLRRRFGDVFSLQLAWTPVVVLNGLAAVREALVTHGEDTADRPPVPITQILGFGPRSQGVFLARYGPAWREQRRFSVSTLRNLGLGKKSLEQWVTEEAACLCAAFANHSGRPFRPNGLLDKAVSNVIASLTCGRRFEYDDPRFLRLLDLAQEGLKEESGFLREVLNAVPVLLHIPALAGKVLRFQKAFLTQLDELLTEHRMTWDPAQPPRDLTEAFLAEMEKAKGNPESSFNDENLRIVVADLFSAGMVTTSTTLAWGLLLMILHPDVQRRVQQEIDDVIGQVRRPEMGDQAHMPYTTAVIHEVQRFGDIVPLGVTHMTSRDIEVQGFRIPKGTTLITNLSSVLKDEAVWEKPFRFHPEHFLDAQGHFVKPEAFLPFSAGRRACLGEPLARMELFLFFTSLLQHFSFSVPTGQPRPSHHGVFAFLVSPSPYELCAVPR
compound,measurement,setting,value
CN(C)C(=O)c1ccc(-c2nc(NC3CCNCC3)c3ccccc3n2)cc1,"activity change, negative = inhibition",[1],46.2% [at 2.29 µM]
CCNc1ncc2nc(-c3cn(C)c4ccccc34)c(=O)n(-c3ccc(OC)cc3)c2n1,Potency,[2],inactive
COc1ccccc1-c1ccc2ncnc(NC3CCNCC3)c2c1,Potency,[2],inactive
COCCn1c(=O)c(-c2ccc(Cl)cc2)nc2cnc(Nc3ccccc3)nc21,Potency,[2],inactive
CN(C)C(=O)c1ccc(-c2cncnc2N2CCNCC2)cc1,Potency,[3],7.94 µM (active)
same,Potency,[2],inactive
c1csc(CNc2ccnc(-c3ccoc3)n2)c1,Potency,[3],3.16 µM (active)
COc1cccc(Nc2ncc3nc(C)c(=O)n(CCc4ccccc4)c3n2)c1,Potency,[2],7.08 µM (active)
CCNc1ncc2nc(C)c(=O)n(Cc3ccc(F)cc3)c2n1,Potency,[2],15.8 µM (active)
c1csc(CNc2cc(-c3ccoc3)ncn2)c1,Potency,[2],35.5 µM (active)
Cn1c(=O)cnc2cnc(OCc3ccccc3)nc21,Potency,[2],20 µM (active)
c1ccc2c(NC3CCNCC3)nc(-c3ccoc3)nc2c1,Potency,[2],inactive
Fc1ccc(Nc2ccnc(-c3ccoc3)n2)cc1,Potency,[2],inactive
CCNc1ncc2nc(-c3cc(F)cc(F)c3)c(=O)n(C[C@H]3CCCO3)c2n1,Potency,[3],0.158 µM (active)
same,Potency,[2],inactive
CS(=O)(=O)Nc1cccc(-c2cncnc2Nc2ccc(F)cc2)c1,Potency,[2],31.6 µM (active)
Cc1nc2cnc(Nc3ccccc3)nc2n(C2CC2)c1=O,Potency,[2],6.31 µM (active)
Fc1ccc(Nc2ncncc2-c2ccoc2)cc1,Potency,[2],10 µM (active)
CN(C)C(=O)c1ccc(-c2cncnc2NCCc2cnc[nH]2)cc1,Potency,[3],0.794 µM (active)
FC(F)(F)c1ccccc1-c1ccc2ncnc(NCc3cccnc3)c2c1,Potency,[3],1.58 µM (active)
Cc1noc(C)c1-c1ccc2ncnc(NC3CCNCC3)c2c1,Potency,[2],25.1 µM (active)
CNc1ccnc(-c2c(C)noc2C)n1,"activity change, negative = inhibition",[1],41% [at 2.29 µM]
COc1ccccc1-c1cc(NCc2ccccc2)ncn1,"activity change, negative = inhibition",[1],35.7% [at 2.29 µM]
O=c1c(-c2cc(F)cc(F)c2)nc2cnc(N3CCNCC3)nc2n1C1CC1,Potency,[1],0.158 µM (active)
COc1ccc(CNc2ncncc2-c2cccnc2)c(OC)c1,"activity change, negative = inhibition",[1],26.1% [at 2.29 µM]
COCCNc1cc(-c2ccccc2CN(C)C)ncn1,"activity change, negative = inhibition",[1],49.4% [at 2.29 µM]
CS(=O)(=O)Nc1cccc(-c2cncnc2NCc2cccs2)c1,Potency,[1],0.126 µM (active)
CCNc1ncc2nc(C)c(=O)n(-c3ccc(OC)cc3)c2n1,Potency,[1],inactive
same,Potency,[3],inactive
CN(C)Cc1ccccc1-c1cc(NC2CC2)ncn1,"activity change, negative = inhibition",[1],5.15% [at 2.29 µM]
same,Potency,[3],0.0398 µM (active)
COCCNc1ccnc(-c2ccccc2C(F)(F)F)n1,"activity change, negative = inhibition",[1],34.3% [at 2.29 µM]
CN(C)C(=O)c1ccc(-c2ccc3ncnc(N4CCC(C(=O)O)CC4)c3c2)cc1,"activity change, negative = inhibition",[1],37.2% [at 2.29 µM]
CNc1ccnc(-c2ccccc2CN(C)C)n1,Potency,[3],0.0398 µM (active)
COc1ccc2[nH]cc(CCNc3ncncc3-c3ccc(N(C)C)cc3)c2c1,Potency,[1],0.501 µM (active)
c1csc(CNc2ncncc2-c2ccc3c(c2)OCO3)c1,Potency,[1],0.316 µM (active)
CN(C)c1ccnc(-c2cccc(NS(C)(=O)=O)c2)n1,"activity change, negative = inhibition",[1],2.49% [at 2.29 µM]
